We go through 18 compounds from PubChem BioAssay.

Active and inactive are the calls of the source. No rule for the calls is given here.

The target of this assay is Pantothenate synthetase (Mycobacterium tuberculosis (strain ATCC 25618 / H37Rv)) (UniProt P9WIL5). Description: Recombinant Mtb pantothenate synthetase (PanC) inhibitors, coupled enzyme, confirmatory (AID 375).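 Also: 0% = full reaction with vehicle and 100% = no enzyme background.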 As to conditions: coupled enzyme assay; at 10 µM, active compounds read high.
Sequence of Pantothenate synthetase (Mycobacterium tuberculosis (strain ATCC 25618 / H37Rv)) (P9WIL5 whole entry, looked up): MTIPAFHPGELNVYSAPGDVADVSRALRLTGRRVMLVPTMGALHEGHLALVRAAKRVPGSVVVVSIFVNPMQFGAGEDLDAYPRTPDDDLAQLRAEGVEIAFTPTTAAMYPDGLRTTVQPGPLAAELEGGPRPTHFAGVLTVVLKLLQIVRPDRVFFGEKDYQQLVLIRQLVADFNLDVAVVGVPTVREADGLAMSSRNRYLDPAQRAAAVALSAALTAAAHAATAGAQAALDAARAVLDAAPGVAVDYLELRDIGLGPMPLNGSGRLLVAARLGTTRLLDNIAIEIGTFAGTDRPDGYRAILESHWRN
For `O=C(NCCO)c1cc2ccccc2cc1O`, the inhibition is 0% (inactive).
Turning to `CCn1c(Cc2ccccc2)nnc1SCC(=O)Nc1cc(C)on1`, the inhibition was 0% (inactive).
With `Cc1ccc2nc(SC(C)C(=O)N3CCCC3)[nH]c2c1` (stereo not drawn) the figure was 2% (inactive).
Take `COc1ccc(NC(=O)Cn2nnc(-c3ccccc3N)n2)cc1OC`: the inhibition is 0% (inactive).
As for `C=CCOc1ccc(/C(CC)=N/O)c(OC)c1`, the inhibition was 0% (inactive).
In the case of `CCOc1cc(NC(=O)c2ccco2)c(OCC)cc1NC(=O)CCc1ccc(OC)cc1`, the inhibition is 3% (inactive).
Consider `O=C(CN1c2cccc3cccc(c23)S1(=O)=O)N1CCOCC1`, for which the inhibition was 0% (inactive).
In the case of `CSc1nnc(-c2nnc(SC)n2-c2ccccc2)n1-c1ccccc1`, the inhibition was 0% (inactive).
For the compound `O=C(NCc1cccs1)c1cc2c(s1)CCCC2`, the inhibition was 0% (inactive).
With `CCCCC(=O)NCCNc1nc2c(c(=O)n(C)c(=O)n2C)n1Cc1ccccc1` the figure was 0% (inactive).
As to `COc1ccccc1OCC(=O)Nc1ccc(S(=O)(=O)Nc2nc(C)cc(C)n2)cc1`, the inhibition is 1% (inactive).
Regarding `COc1cccc(CC(=O)Nn2c(C)nc3ccccc3c2=O)c1`, the inhibition was 2% (inactive).
With `COc1cccc(NC(=O)c2nc3nc(C)cc(C(F)F)n3n2)c1` the figure was 0% (inactive); with `COc1ccc(CC(=O)OCn2nnc3ccccc3c2=O)cc1`, 4% (inactive); with `Clc1cccc(-c2nnc(-c3ccccc3)o2)c1`, 0% (inactive).
Take `CCCN(S(=O)(=O)c1ccc(OCC)cc1)S(=O)(=O)c1cccs1`: the inhibition is 0% (inactive).
In the case of `Cc1[nH]c2ccccc2c1Cc1nnc(SCC(=O)NCc2ccco2)o1`, the inhibition is 1% (inactive).
As for `O=C(Cc1ccsc1-c1ccccc1)NO`, the inhibition is 0% (inactive).
